According to PubChem BioAssay:
Activity calls are given as the source filed them.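 Rule for the calls, unless noted: active = primary screen hit whose calcium fluorescence ratio, in both repeats, exceeds the weak agonist control mean by 3 SD; inactive = the rest.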

System: TRPC4 (transient receptor potential cation channel C4 beta), mouse
Assay: positive allosteric modulators of mouse TRPC4, confirmation, cell-based, second round, Fluo-4, HEK293 TRPC4beta/mu-opioid, 1 µM (AID 2554;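 active = primary screen hit whose fluorescence ratio, in both repeats, exceeds the weak agonist control mean by 3 SD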)
Conditions: DAMGO EC20, Fluo-4 calcium flux, at 1 µM

outcome, inactive:
COc1cc(C(F)(F)F)nc2c(Br)c(C(C)(C)C)nn12
COc1ccccc1N(C(=O)c1snc(C(N)=O)c1N)C(C(=O)NC1CCCC1)c1ccc2ncccc2c1 (stereo not given)
CCc1c(C(=O)N2CCCN(C)CC2)csc1C
O=c1c2ccccc2nc(SCc2ccc([N+](=O)[O-])cc2)n1CCCO
CN1/C(=C\C(=O)C[n+]2ccc3ccccc3c2)C(C)(C)c2ccccc21
CN(C)CCCN(C(=O)c1ccc(S(=O)(=O)N2CCCC2)cc1)c1nc2c(F)cc(F)cc2s1
O=[N+]([O-])c1cccc(N(CC(O)CN2CCCC2)S(=O)(=O)c2ccccc2)c1 (stereo not given)
Cc1cc(Nc2cccc(O)c2)c2ccccc2n1
COc1ccc(CN2CCN(Cc3ccc(C(F)(F)F)cc3)CC2)c(OC)c1
O=[N+]([O-])c1ccc(O)c(C2=NNC(c3ccccc3F)C2)c1 (stereo not given)
Cn1c(-c2ccccc2)cnc1NCc1ccc(F)cc1
COc1nc(N=C(N)N)nc2ccc(C)cc12
CN(CC(=O)NC1CCCc2ccccc21)C1CCCCC1 (stereo not given)
O=C(CSc1nnc(-c2ccc(Cl)cc2Cl)n1C1CCCCC1)N1CCCC1
Cc1ccc(Nc2cc(C)nc3c(C)cccc23)cc1
COc1cc(OC)c(C2N(C)c3ccccc3N2C)cc1OC
O=[N+]([O-])c1cccc(-c2nnc(C3CC3)o2)c1
O=C(NCCN1CCOCC1)c1cc2sccc2n1Cc1ccc(F)cc1
CN(C)CCCNc1c2ccccc2nc2ccccc12
COc1ccccc1Nc1nc(NCC2CCCO2)c2ccccc2n1 (stereo not given)
CC12CCC(C/C1=N/OC(=O)c1cccc([N+](=O)[O-])c1)C2(C)C (stereo not given)
CCN(CC)CCN(C(=O)c1ccccc1OC)c1nc2ccc(F)cc2s1
CCOc1ccccc1N(C(=O)c1snc(C(N)=O)c1N)C(C(=O)NCc1ccccc1)c1ccc(O)cc1 (stereo not given)
Cc1cc([N+](=O)[O-])ccc1NCc1ccccc1
Cn1c(-c2ccc(F)cc2)cnc1NCc1ccc(F)cc1F
Nc1cc(N2CCCCC2)c([N+](=O)[O-])cc1Cl
CN(C)C(CNC(=O)c1cccc(C(F)(F)F)c1)c1ccco1 (stereo not given)
COc1ccc(CN2CCN(C(=O)c3ccc(F)cc3)CC2)c(OC)c1
COCCn1c(SCc2ccccc2F)nc2ccccc2c1=O
COc1ccccc1C(=O)Nc1ccc2c(c1)CCCN2C(=O)c1cccs1
CCCCn1c(NCc2ccc(N(C)C)cc2)nc2ccccc21
COc1ccc([N+](=O)[O-])cc1NCc1ccco1
Cc1cc(C)c2nc(C)cc(N/N=C/c3ccc(O)cc3)c2c1
Cc1nn(C(=O)CNS(=O)(=O)c2ccccc2)c(C)c1Sc1ccc(Cl)cc1
Cc1n[nH]c(C)c1CCCCOc1ccccc1F
COC(=O)C1=C(C)N(Cc2ccccc2)C(=S)N[C@H]1c1ccccc1
CC1(c2ccccc2)CC(C)(C)N(C(=O)C2CCCO2)c2ccccc21 (stereo not given)
CC(OC(=O)CNC(=O)c1ccccc1F)C(=O)Nc1nc(-c2ccccc2)cs1 (stereo not given)
CC(OCC(O)CN(C)CCOc1ccccc1)c1ccc(Cl)cc1 (stereo not given)
Cc1cc(-c2sccc2C)nc(-n2cccc2)n1

System: TRPC4 beta (transient receptor potential cation channel C4), mouse
Assay: positive allosteric modulators of mouse TRPC4, confirmation, cell-based, Fluo-4, HEK293 TRPC4beta/mu-opioid (AID 2555)
Conditions: DAMGO EC20, Fluo-4 calcium flux, at 10 µM

outcome, inactive:
COc1cc(C(F)(F)F)nc2c(Br)c(C(C)(C)C)nn12
COc1ccccc1N(C(=O)c1snc(C(N)=O)c1N)C(C(=O)NC1CCCC1)c1ccc2ncccc2c1 (stereo not given)
CCc1c(C(=O)N2CCCN(C)CC2)csc1C
O=c1c2ccccc2nc(SCc2ccc([N+](=O)[O-])cc2)n1CCCO
CN1/C(=C\C(=O)C[n+]2ccc3ccccc3c2)C(C)(C)c2ccccc21
CN(C)CCCN(C(=O)c1ccc(S(=O)(=O)N2CCCC2)cc1)c1nc2c(F)cc(F)cc2s1
O=[N+]([O-])c1cccc(N(CC(O)CN2CCCC2)S(=O)(=O)c2ccccc2)c1 (stereo not given)
Cc1cc(Nc2cccc(O)c2)c2ccccc2n1
COc1ccc(CN2CCN(Cc3ccc(C(F)(F)F)cc3)CC2)c(OC)c1
O=[N+]([O-])c1ccc(O)c(C2=NNC(c3ccccc3F)C2)c1 (stereo not given)
Cn1c(-c2ccccc2)cnc1NCc1ccc(F)cc1
COc1nc(N=C(N)N)nc2ccc(C)cc12
CN(CC(=O)NC1CCCc2ccccc21)C1CCCCC1 (stereo not given)
O=C(CSc1nnc(-c2ccc(Cl)cc2Cl)n1C1CCCCC1)N1CCCC1
Cc1ccc(Nc2cc(C)nc3c(C)cccc23)cc1
COc1cc(OC)c(C2N(C)c3ccccc3N2C)cc1OC
O=[N+]([O-])c1cccc(-c2nnc(C3CC3)o2)c1
O=C(NCCN1CCOCC1)c1cc2sccc2n1Cc1ccc(F)cc1
CN(C)CCCNc1c2ccccc2nc2ccccc12
COc1ccccc1Nc1nc(NCC2CCCO2)c2ccccc2n1 (stereo not given)
CC12CCC(C/C1=N/OC(=O)c1cccc([N+](=O)[O-])c1)C2(C)C (stereo not given)
CCN(CC)CCN(C(=O)c1ccccc1OC)c1nc2ccc(F)cc2s1
CCOc1ccccc1N(C(=O)c1snc(C(N)=O)c1N)C(C(=O)NCc1ccccc1)c1ccc(O)cc1 (stereo not given)
Cc1cc([N+](=O)[O-])ccc1NCc1ccccc1
Cn1c(-c2ccc(F)cc2)cnc1NCc1ccc(F)cc1F
Nc1cc(N2CCCCC2)c([N+](=O)[O-])cc1Cl
CN(C)C(CNC(=O)c1cccc(C(F)(F)F)c1)c1ccco1 (stereo not given)
COc1ccc(CN2CCN(C(=O)c3ccc(F)cc3)CC2)c(OC)c1
COCCn1c(SCc2ccccc2F)nc2ccccc2c1=O
COc1ccccc1C(=O)Nc1ccc2c(c1)CCCN2C(=O)c1cccs1
CCCCn1c(NCc2ccc(N(C)C)cc2)nc2ccccc21
COc1ccc([N+](=O)[O-])cc1NCc1ccco1
Cc1cc(C)c2nc(C)cc(N/N=C/c3ccc(O)cc3)c2c1
Cc1nn(C(=O)CNS(=O)(=O)c2ccccc2)c(C)c1Sc1ccc(Cl)cc1
Cc1n[nH]c(C)c1CCCCOc1ccccc1F
COC(=O)C1=C(C)N(Cc2ccccc2)C(=S)N[C@H]1c1ccccc1
CC1(c2ccccc2)CC(C)(C)N(C(=O)C2CCCO2)c2ccccc21 (stereo not given)
CC(OC(=O)CNC(=O)c1ccccc1F)C(=O)Nc1nc(-c2ccccc2)cs1 (stereo not given)
CC(OCC(O)CN(C)CCOc1ccccc1)c1ccc(Cl)cc1 (stereo not given)
Cc1cc(-c2sccc2C)nc(-n2cccc2)n1
